PubChem BioAssay (NCATS)
Results filed as inconclusive are left out. Where a call stands in place of a potency, no number is given. The source made the active and inactive calls. The call rests on the fitted dose curve; in most records, active means well fitted activation curve with a large enough effect; inconclusive means small, poorly fitted or top-dose-only effect; inactive means flat fitted curve, though single readings scatter.

assay: Primary redox qHTS assay for identification of artifact compounds. (AID 1845223); settings: Amplex Red/HRP redox cycling with DTT, fluorescence; series mostly up to 53.8 µM
How it was run: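 Amplex Red (25 uM) and HRP (250 mU/mL) in HBSS, with compounds for 15 min, then 250 uM DTT for 30 min, room temperature, dark. Fluorescence 525/598 nm read; normalized to DMSO and 10 uM DA3003; Hill fit.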

Structure (SMILES) | Potency
CCC(C)C(=O)O[C@@H]1[C@@H](O)[C@@H](O[C@H]2O[C@H](CO)[C@@H](O)[C@H](O)[C@H]2O)O[C@H](CO)[C@H]1O (some centres undefined) | inactive
CC1(C)C(O)CCC2(C)C1C(O)C=C1COC(=O)C12O (centres undefined) | inactive
O=C1Nc2ccc(O)cc2O[C@H]1O[C@@H]1O[C@H](CO)[C@@H](O)[C@H](O)[C@H]1O | inactive
COc1ccccc1CC(C(=O)O)N(C)C(=O)c1ccccc1 (centres undefined) | inactive
CC(/C=C/C1(O)C(C)CC(O)CC1(C)C)OC1OC(CO)C(O)C(O)C1O (centres undefined) | inactive
CC(NC(=O)CC(=O)O)c1nc2ccccc2c(=O)[nH]1 (centres undefined) | inactive
C=CC(C)(O)CO[C@@H]1O[C@H](CO)[C@@H](O)[C@H](O)[C@H]1O (some centres undefined) | inactive
CNC(=O)c1ccc2cc([C@@]3(O)CCn4cncc43)ccc2c1 | inactive
CC1(C)CCC[C@@]2(C)[C@H]1[C@H](O)C=C1COC(=O)[C@@]12O | inactive
